High-throughput results from PubChem BioAssay.
This is a sample that favours compounds with a hit; in the whole collection about 14% have one here.
Pf growth 96h – P. falciparum growth inhibition at 96 hours; P. falciparum luciferase reporter growth, 96 h; Potency, µM (highest dose often 28.7 µM), inactives show at the highest dose activity change, negative = inhibition, most hits filed as inhibitors; 320,000 tested, 6.9% active; AID 504834; also: potency is read from the fitted curve at half-maximal effect
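Readout is luminescence from an integrated firefly luciferase in P. falciparum. Red cells, 2% hematocrit and 0.05% parasitemia final, were cultured with compound through two parasite generations (96 hours) at 37 C, 5% CO2.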
FBPA Giardia inh – inhibitors of Giardia lamblia fructose-1,6-bisphosphate aldolase; A8B2U2; 290,000 tested, 0.71% active; purified Giardia FBPA; AID 2451; Potency, µM (highest dose often 59.6 µM), inactives show at the top dose activity, negative = inhibition, hits mostly inhibitors; also: potency is read from the fitted curve at half-maximal effect; nearly all actives have a fitted effect of over 55% in size
Target sequence (A8B2U2 whole entry, looked up): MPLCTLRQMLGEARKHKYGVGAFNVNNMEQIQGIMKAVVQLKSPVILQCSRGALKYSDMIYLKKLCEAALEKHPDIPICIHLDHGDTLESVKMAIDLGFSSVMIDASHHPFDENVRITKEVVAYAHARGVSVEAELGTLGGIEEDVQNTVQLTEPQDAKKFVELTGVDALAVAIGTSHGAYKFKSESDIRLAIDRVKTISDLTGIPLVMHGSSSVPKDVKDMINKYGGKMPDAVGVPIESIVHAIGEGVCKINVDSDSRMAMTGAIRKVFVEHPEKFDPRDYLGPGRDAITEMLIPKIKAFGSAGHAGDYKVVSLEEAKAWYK
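40 nM FBPA preincubated 10 min at RT with compound (up to 57.5 uM final), then substrate plus GAPDH/TPI/NAD/arsenate coupling and diaphorase/resazurin added. Fluorescence read after 20 min at RT, 525/598 nm.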
HCMV inh – blocks human cytomegalovirus replication; activity change, negative = inhibition, % at 57.5 µM; 410,000 tested, 4.5% active; HFF cells, HCMV-luciferase reporter, 72 h; active compounds read low; in the data active = activity change below about -60%; inconclusive = no clear call, values can overlap the other calls; inactive = above about -39%
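HFF cells seeded 16 h at 37C, treated with compounds, infected with luciferase-reporter HCMV at MOI 1 PFU/cell; luciferase read at 72 h post infection, normalized to buffer-only and Salinomycin controls.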
Sm TGR inh – S. mansoni TGR enzyme inhibition; purified TGR, DTNB reduction, TNB absorbance 405 nm; Potency, µM (titrated, usually from 114 µM), without a hit: at the highest dose activity change, negative = inhibition, actives largely listed as inhibitors; 360,000 tested, 3% active; AID 485364; also: potency is read from the fitted curve at half-maximal effect; nearly all actives have a fitted effect of over 60% in size
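TGR 20 nM + NADPH 100 uM (dispensed conc.), cpd preinc 15 min RT; start with NADPH (500 uM addition) then DTNB (15 mM addition). Kinetic TNB absorbance, 405 nm filter. Four-parameter Hill fit across titration.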
Pf growth 48h – P. falciparum growth inhibition at 48 hours (one generation). P. falciparum luciferase growth in erythrocytes, 48 h. Potency, µM (series often up to 28.7 µM), for the others: top-dose activity change, negative = inhibition, actives largely listed as inhibitors. 310,000 tested, 5.9% active. AID 504832; also: potency is read from the fitted curve at half-maximal effect
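Firefly luciferase activity from engineered P. falciparum reports growth; inhibitors lower the luminescent signal. Cultures contained 2% hematocrit erythrocytes at 0.1% final parasitemia.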
* = called active by the depositor; u = inconclusive; x = no result given; ! = a repeat was not active. Unless noted, calls follow the shape of the dose curve; as a rule, active = well fitted curve in the direction sought with a large enough effect; inconclusive = small, poorly fitted or top-dose-only effect, or another doubt; inactive = no such curve, though single readings can be large; an effect the other way counts as inactive or inconclusive. % is scaled to controls: 0 for no effect and ±100 for the full control effect.

SMILES	Pf growth 96h	FBPA Giardia inh	HCMV inh	Sm TGR inh	Pf growth 48h
CCOC(=O)CSC1=N/C(=C\c2cccnc2)C(=O)N1c1ccc(OC)cc1	u	0%	-19	-16%	30%
Cn1c(=O)oc2cc(S(=O)(=O)NCCC(=O)N3CCN(c4ccccc4)CC3)ccc21	13µM*	x	-8	6%	u
Cc1c(C(=O)N/N=C/c2ccccc2)sc(=S)n1C	13µM*	0%	0	1%	33%
O=C(CC1CCCCC1)Nc1ncn[nH]1	2.9µM*	1%	-35	5%	0%
Cc1cc(C(=O)NNC(=S)NC2CCCCC2)cs1	5%	x	67	6%	74%
CCc1ccc2c(c1)C(NC(C)=O)C(=O)N2CCN1CCOCC1 (stereo unspecified)	-7%	30%	77	89µM*	14%
O=C1OCc2ccc(NS(=O)(=O)c3ccc(C(F)(F)F)cc3)cc21	11%	7%	10	3%	10%
COc1ccc(C(=O)c2ccccc2)c(O)c1	15µM*!	3%	-23	2%	u
CN(C)CC/C=C1\c2ccc(F)cc2Sc2cc(F)c(Cl)cc21	x	x	-108*	x	x
N#Cc1ccc(-c2ccc(OCC(=O)Nc3cccnc3)cc2)cc1	-4%	x	-69*	2%	3%
COc1ccc(-c2cc(C(F)(F)F)n3nc(-c4ccc(Cl)cc4)cc3n2)cc1OC	x	x	1	2%	x
O=C(CNc1cccc2ccccc12)N/N=C/c1ccc[nH]1	-3%	-2%	-68*	3%	9%
Cc1ccc(NCCC(=O)c2ccc(Br)cc2)cc1	71%	5%	-22	7.1µM*	1%
O=C(NCCS(=O)(=O)N1CCCC1)c1ccccc1	64%	x	-22	-5%	37%
O=C(CCn1cccn1)Nc1ccc2c(c1)OCCO2	3%	x	u	16%	98%
Cc1ccc(NC(=O)COC(=O)c2cccc3c2C(=O)c2ccccc2C3=O)c(C)c1	u	-20%	-67*	6%	u
Cc1c(CCOC(=O)C23CC4(C)CC(C)(CC(C)(C4)C2)C3)sc[n+]1CC(=O)c1ccccc1	10%	0%	-100*	x	u
O=C(Cc1ccc(Cl)cc1)Nc1ccc(N2CCCC2)cc1	x	-3%	-17	-1%	16%
O=[N+]([O-])c1ccc(Cl)cc1P(=O)(O)c1cc(Cl)ccc1[N+](=O)[O-]	x	x	8	x	x
CCCCNC(=O)C1(N2C(=O)c3ccccc3C2=O)CCCC1	x	x	139	x	x
COc1ccc(C(=O)CSc2nccn2C)c(OC)c1	119%	x	90	5%	135%
Cc1nonc1CN(C)C(=O)c1cc(COc2ccc(F)cc2Cl)on1	-16%	x	-8	0%	17%
Cc1ccc(CCNC(=O)C(C)n2nc(C)c3c(C)n(-c4ccccc4)nc3c2=O)cc1 (stereo unspecified)	u	x	-31	-5%	-14%
Cc1cccc(NC(=O)Nc2ccc(S(N)(=O)=O)cc2)c1	30%	-6%	10	-11%	9%
Cc1cc(=O)[nH]c(SCc2cccc3ccccc23)n1	3.7µM*	-16%	14	0%	-3%
SMILES	Pf growth 96h	FBPA Giardia inh	HCMV inh	Sm TGR inh	Pf growth 48h
COc1ccc(N2C(=O)CC(c3ccccc3)CC2=O)cc1	64%	x	u	5%	37%
C=CCOc1ccc(C(=O)Nc2ccc(OCC)cc2)cc1	4.1µM*	7%	-2	-3%	0%
COc1cc(C(=O)NC2CCN(C)CC2)ccc1Nc1ncc2c(n1)N(CCc1ccccc1)CCC(=O)N2C	x	x	-78*	x	x
COCCNc1nc(CSc2ccccc2)nc2sc(C)c(C)c12	u	-5%	-70*	1%	u
NS(=O)(=O)c1ccc(CCNCc2ccccc2OCc2ccc(Cl)cc2)cc1	u	u	-16	3%	10µM*
CC(C)c1ccc(N2CCN(C(=O)c3ccccc3NC(=O)/C=C\C(=O)O)CC2)cc1	x	-3%	55	40µM*	-11%
CCc1cccc(CC)c1NC(=O)COC(=O)c1ccccc1-c1nc2ccccc2s1	u	0%	1	-2%	0%
Cc1ccc(N=C2NC(=O)c3cc([N+](=O)[O-])ccc32)cc1	4.1µM*	-11%	5	10%	-5%
CSc1ccc(C(=O)C2CCCN(Cc3cccnc3)C2)cc1 (stereo unspecified)	u	4%	-62*	3%	u
O=C(CCCCn1cnc2c(=S)nc[nH]c21)Nc1ccc(C(=O)O)c(O)c1	x	x	-73*	x	x
Cc1ccc(NC(=O)N2CC=C(c3c[nH]c4ccccc34)CC2)cc1Cl	x	x	-66*	1%	x
COc1ccc(-c2nc(Cc3ccc(Cl)cc3)no2)cc1OC	x	2%	-74*	-6%	7%
O=C(CNc1cccc2ccccc12)N/N=C/c1ccc([N+](=O)[O-])o1	1.2µM*	u	-95*	u	3.3µM*
Cc1ccc(-n2nc3c(=O)n(C(C)C(=O)NCc4ccc(OC(C)C)cc4)nc(C)c3c2C)cc1 (stereo unspecified)	x	x	-77*	-14%	x
CC1(C)O[C@H]2[C@@H](O1)[C@@H](C(=O)Nc1ccc(F)c(F)c1)O[C@@H]1OC(C)(C)O[C@@H]12	x	x	11	-1%	x
C=CCn1cc(C(=O)OC)c(=O)c2cc(S(=O)(=O)N3CCCCCC3)ccc21	0%	4%	-1	6%	u
CCOC(=O)c1sc(NNC(=O)c2ccc(C)cc2)nc1C	-8%	13%	39	7%	u
O=C(NCc1cccs1)C1CCN(c2ccc(S(=O)(=O)N3CCOCC3)cc2Cl)CC1	u	4%	-86*	0%	4.7µM*
Cc1nc(CS(=O)(=O)c2ccc(Cl)cc2)cc(Sc2ccc(Cl)cc2)n1	2.3µM*	-2%	-39	6%	3.3µM*
CCNc1ncc2nc(-c3cc(F)cc(F)c3)c(=O)n(CCC#N)c2n1	x	3%	x	x	x
COc1cccc(CN(C)C(=O)c2ccc3nccnc3c2)c1	u	-5%	20	-9%	x
Cc1ccc(-n2ncc3c2CC(C)(C)CC3NC(=O)C2CCOCC2)cc1 (stereo unspecified)	-1%	x	1	u	-8%
O=C(Nc1ccc(N2CCCCC2)cc1)c1cccnc1	u	-6%	29	-20%	113%
O=C1NC(=S)NC(=O)C1=Cc1ccc(OCC(=O)N2CCCC2)cc1	31%	x	14	10µM*	3%
